# According to PubChem BioAssay (EPA / NIEHS):
# Activity calls are given as the source filed them. Rule for the calls: active = hit-call score of the fitted dose curve at least 0.9, where 1 is the maximum; inactive = score below 0.9.
# Tests used:
# Settings in all cases: mRNA level, 48 h; actives raise or lower the signal
# CYP2C8 (gene 1558) = assay: LTEA_HepaRG_CYP2C8: Life Technologies and Expression Analysis (LTEA) Assay for CYP2C8 using HepaRG (AID 2283483)
# Summary of the method: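 This is a transcriptional endpoint in HepaRG cultures: 48 h exposure, highest concentration 100 uM. CYP2C8 mRNA is quantified by TaqMan qRT-PCR.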
# CYP2C9 (gene 1559) = assay: LTEA_HepaRG_CYP2C9: Life Technologies and Expression Analysis (LTEA) Assay for CYP2C9 using HepaRG (AID 2283484)
# Summary of the method: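 Eight-point concentration-response (highest 100 uM, half-log dilutions) in HepaRG cells for 48 h; CYP2C9 expression by qRT-PCR normalized to ACTB, GAPDH, POLR2A. Bidirectional fit, DMSO baseline.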
# CYP2E1 (gene 1571) = assay: LTEA_HepaRG_CYP2E1: Life Technologies and Expression Analysis (LTEA) Assay for CYP2E1 using HepaRG (AID 2283485)
# Summary of the method: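 CYP2E1 transcript was measured by TaqMan qRT-PCR in human HepaRG cultures after 48 h chemical exposure (top 100 uM, half-log steps, 0.5% DMSO vehicle). Housekeeping-gene normalization; gain or loss fitted relative to DMSO baseline.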
# CYP4A11 (gene 1579) = assay: LTEA_HepaRG_CYP4A11: Life Technologies and Expression Analysis (LTEA) Assay for CYP4A11 using HepaRG (AID 2283486)
# Summary of the method: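 Readout is CYP4A11 mRNA induction or suppression (qRT-PCR, ACTB/GAPDH/POLR2A normalization) in human HepaRG cells after 48 h chemical treatment, concentrations to 100 uM in 0.5% DMSO, fitted bidirectionally against vehicle.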
# [1] = read-out: Cytochrome P450 3A4 (Homo sapiens) (UniProt P08684); assay: LTEA_HepaRG_CYP3A4: Life Technologies and Expression Analysis (LTEA) Assay for CYP3A4 using HepaRG (AID 2283487)
# Summary of the method: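 Differentiated HepaRG cells in serum-free induction medium exposed in duplicate for 48 h to 8 half-log concentrations up to 100 uM in 0.5% DMSO. CYP3A4 mRNA measured by qRT-PCR normalized to ACTB, GAPDH and POLR2A; bidirectional fit versus DMSO.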
# [2] = read-out: DNA damage-inducible transcript 3 (DDIT3), DDIT3 (gene 1649); assay: LTEA_HepaRG_DDIT3: Life Technologies and Expression Analysis (LTEA) Assay for DNA damage-inducible transcript 3 (DDIT3) using HepaRG (AID 2283488)
# Summary of the method: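 qRT-PCR readout (Fluidigm TaqMan), housekeeping-normalized to ACTB, GAPDH, POLR2A. HepaRG cells, 48 h exposure, 8-point half-log series from 100 uM in 0.5% DMSO, duplicates. Gain or loss of signal fitted against DMSO baseline.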
# [3] = read-out: Pro-epidermal growth factor (Homo sapiens) (UniProt P01133); assay: LTEA_HepaRG_EGF: Life Technologies and Expression Analysis (LTEA) Assay for Epidermal growth factor (EGF) using HepaRG (AID 2283489)
# Summary of the method: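 EGF expression changes in human HepaRG cells are scored by bidirectional fitting relative to 0.5% DMSO controls. Chemicals are tested at eight half-log concentrations up to 100 uM for 48 h in serum-free induction medium.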
# [4] = read-out: Early growth response protein 1 (EGR1) transcription factor, EGR1 (gene 1958); assay: LTEA_HepaRG_EGR1: Life Technologies and Expression Analysis (LTEA) Assay for Early growth response protein 1 (EGR1) transcription factor using HepaRG (AID 2283490)
# Summary of the method: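 EGR1 expression change in human HepaRG after 48 h chemical exposure, assessed by housekeeping-normalized qRT-PCR; concentration-response up to 100 uM, fitted in both directions against DMSO controls.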
# [5] = read-out: Ezrin (EZR), EZR (gene 7430); assay: LTEA_HepaRG_EZR: Life Technologies and Expression Analysis (LTEA) Assay for Ezrin (EZR) using HepaRG (AID 2283491)
# Summary of the method: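 Differentiated human HepaRG cells, 48 h after plating, were exposed in serum-free induction medium for 48 hours to eight half-log concentrations up to 100 uM in 0.5% DMSO. EZR mRNA was measured by TaqMan qRT-PCR, normalized to ACTB, GAPDH and POLR2A, and fitted bidirectionally against DMSO.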
# [6] = read-out: Cytochrome P450 3A7 (Homo sapiens) (UniProt P24462); assay: LTEA_HepaRG_CYP3A7: Life Technologies and Expression Analysis (LTEA) Assay for CYP3A7 using HepaRG (AID 2283492)
# Summary of the method: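 Cells were thawed, plated, cultured 48 h, then treated for a further 48 h with chemicals (eight-point half-log series from 100 uM, 0.5% DMSO). RNA was isolated and CYP3A7 expression quantified by qRT-PCR normalised to ACTB, GAPDH and POLR2A.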
# Cytochrome P450 3A4 (Homo sapiens), sequence (P08684 whole entry, looked up): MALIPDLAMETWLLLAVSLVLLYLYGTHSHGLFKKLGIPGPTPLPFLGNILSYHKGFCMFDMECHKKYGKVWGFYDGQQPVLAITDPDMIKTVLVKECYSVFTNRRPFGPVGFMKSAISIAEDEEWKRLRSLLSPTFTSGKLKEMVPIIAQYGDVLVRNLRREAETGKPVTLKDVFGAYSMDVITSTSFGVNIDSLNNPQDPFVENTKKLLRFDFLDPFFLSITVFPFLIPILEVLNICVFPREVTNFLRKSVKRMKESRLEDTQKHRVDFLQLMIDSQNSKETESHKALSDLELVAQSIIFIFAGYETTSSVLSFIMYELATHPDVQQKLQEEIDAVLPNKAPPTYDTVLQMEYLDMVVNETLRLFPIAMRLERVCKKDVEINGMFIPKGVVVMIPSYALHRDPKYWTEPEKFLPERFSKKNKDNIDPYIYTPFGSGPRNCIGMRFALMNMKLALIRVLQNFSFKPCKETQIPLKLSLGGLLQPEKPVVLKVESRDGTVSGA
# Cytochrome P450 3A7 (Homo sapiens), sequence (P24462 whole entry, looked up): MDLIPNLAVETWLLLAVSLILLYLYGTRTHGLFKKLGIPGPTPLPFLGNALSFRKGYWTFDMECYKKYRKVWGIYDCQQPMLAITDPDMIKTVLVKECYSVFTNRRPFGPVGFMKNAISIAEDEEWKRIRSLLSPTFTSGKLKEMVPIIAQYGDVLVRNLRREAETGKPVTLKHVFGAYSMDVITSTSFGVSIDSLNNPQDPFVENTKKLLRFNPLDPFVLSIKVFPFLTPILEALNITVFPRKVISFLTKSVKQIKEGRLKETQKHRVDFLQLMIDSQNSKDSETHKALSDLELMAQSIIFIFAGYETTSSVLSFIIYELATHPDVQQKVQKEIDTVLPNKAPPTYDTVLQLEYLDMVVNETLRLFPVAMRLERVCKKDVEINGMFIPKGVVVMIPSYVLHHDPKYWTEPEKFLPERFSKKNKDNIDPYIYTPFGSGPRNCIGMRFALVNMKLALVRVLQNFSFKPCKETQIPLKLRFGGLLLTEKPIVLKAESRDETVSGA
compound,measurement,setting,value
O=C1C2(Cl)C3(Cl)C4(Cl)C(Cl)(Cl)C5(Cl)C3(Cl)C1(Cl)C5(Cl)C24Cl (stereo not drawn),AC50,CYP2C8 (gene 1558),25.2 µM (active)
same,AC50,CYP2C9 (gene 1559),94.1 µM (active)
same,AC50,CYP2E1 (gene 1571),13.2 µM (active)
same,AC50,CYP4A11 (gene 1579),22.8 µM (active)
same,outcome,[1],inactive
same,AC50,[2],89.4 µM (active)
same,outcome,[3],inactive
same,AC50,[4],95.5 µM (active)
same,AC50,[5],91.3 µM (active)
same,outcome,[6],inactive
CC12CC1(C)C(=O)N(c1cc(Cl)cc(Cl)c1)C2=O (stereo not drawn),outcome,CYP2C8 (gene 1558),inactive
same,outcome,CYP2C9 (gene 1559),inactive
same,AC50,CYP2E1 (gene 1571),16.6 µM (active)
same,AC50,CYP4A11 (gene 1579),9.13 µM (active)
same,AC50,[1],5.34 µM (active)
same,outcome,[2],inactive
same,outcome,[3],inactive
same,outcome,[4],inactive
same,outcome,[5],inactive
same,outcome,[6],inactive
CCOP(=S)(OCC)Oc1nc(Cl)c(Cl)cc1Cl,outcome,CYP2C8 (gene 1558),inactive
same,outcome,CYP2C9 (gene 1559),inactive
same,AC50,CYP2E1 (gene 1571),50 µM (active)
same,outcome,CYP4A11 (gene 1579),inactive
same,AC50,[1],37.2 µM (active)
same,outcome,[2],inactive
same,outcome,[3],inactive
same,outcome,[4],inactive
same,outcome,[5],inactive
same,outcome,[6],inactive
Cn1sc(Cl)cc1=O,outcome,CYP2C8 (gene 1558),inactive
same,outcome,CYP2C9 (gene 1559),inactive
same,outcome,CYP2E1 (gene 1571),inactive
same,outcome,CYP4A11 (gene 1579),inactive
same,outcome,[1],inactive
same,outcome,[2],inactive
same,outcome,[3],inactive
same,outcome,[4],inactive
same,outcome,[5],inactive
same,outcome,[6],inactive
O=C(O)C(F)(F)C(F)(F)C(F)(F)C(F)(F)C(F)(F)C(F)(F)C(F)(F)C(F)(F)C(F)(F)C(F)(F)F,outcome,CYP2C8 (gene 1558),inactive
same,AC50,CYP2C9 (gene 1559),47.8 µM (active)
same,AC50,CYP2E1 (gene 1571),57 µM (active)
same,AC50,CYP4A11 (gene 1579),21.5 µM (active)
same,outcome,[1],inactive
same,outcome,[2],inactive
same,outcome,[3],inactive
same,outcome,[4],inactive
same,outcome,[5],inactive
same,outcome,[6],inactive
CC(C)(C)CC(C)(C)c1ccc(O)cc1,outcome,CYP2C8 (gene 1558),inactive
same,outcome,CYP2C9 (gene 1559),inactive
same,AC50,CYP2E1 (gene 1571),26.5 µM (active)
same,AC50,CYP4A11 (gene 1579),72.3 µM (active)
same,outcome,[1],inactive
same,outcome,[2],inactive
same,outcome,[3],inactive
same,outcome,[4],inactive
same,outcome,[5],inactive
same,outcome,[6],inactive
C[C@@H]1C[C@@H]([C@H](O)CC2CC(=O)NC(=O)C2)C(=O)[C@@H](C)C1,outcome,[2],inactive
same,AC50,[3],2.36 µM (active)
same,AC50,[4],91.8 µM (active)
same,AC50,[5],10.8 µM (active)
O=[N+]([O-])c1ccc(O)c([N+](=O)[O-])c1,AC50,CYP2C8 (gene 1558),40.1 µM (active)
same,AC50,CYP2C9 (gene 1559),21.8 µM (active)
same,AC50,CYP2E1 (gene 1571),20.5 µM (active)
same,AC50,CYP4A11 (gene 1579),31.5 µM (active)
same,AC50,[1],22.2 µM (active)
same,AC50,[2],89.7 µM (active)
same,AC50,[3],12.9 µM (active)
same,AC50,[4],12.5 µM (active)
same,outcome,[5],inactive
same,AC50,[6],16.4 µM (active)
O=C(O)C(F)(F)C(F)(F)C(F)(F)C(F)(F)C(F)(F)C(F)(F)F,outcome,CYP2C8 (gene 1558),inactive
same,outcome,CYP2C9 (gene 1559),inactive
same,outcome,CYP2E1 (gene 1571),inactive
same,AC50,CYP4A11 (gene 1579),18.6 µM (active)
same,outcome,[1],inactive
same,outcome,[2],inactive
same,outcome,[3],inactive
same,outcome,[4],inactive
same,outcome,[5],inactive
same,AC50,[6],35 µM (active)
ClC1(Cl)C2(Cl)C3(Cl)C4(Cl)C(Cl)(Cl)C5(Cl)C3(Cl)C1(Cl)C5(Cl)C24Cl (stereo not drawn),outcome,CYP2C8 (gene 1558),inactive
same,outcome,CYP2C9 (gene 1559),inactive
same,AC50,CYP2E1 (gene 1571),4.06 µM (active)
same,AC50,CYP4A11 (gene 1579),20 µM (active)
same,AC50,[1],4.01 µM (active)
same,outcome,[2],inactive
same,outcome,[3],inactive
same,outcome,[4],inactive
same,outcome,[5],inactive
same,AC50,[6],4.64 µM (active)
CCN1CCC2(CC1)COc1cc3c(cc12)N(C(=O)c1ccc(-c2ccc(-c4nnc(C)o4)cc2C)cc1)CC3,outcome,CYP2C8 (gene 1558),inactive
same,AC50,CYP2C9 (gene 1559),21.4 µM (active)
same,AC50,CYP2E1 (gene 1571),17.7 µM (active)
same,AC50,CYP4A11 (gene 1579),46.8 µM (active)
same,AC50,[1],28 µM (active)
same,AC50,[2],11.6 µM (active)
same,outcome,[3],inactive
same,AC50,[4],11.9 µM (active)
same,outcome,[5],inactive
same,outcome,[6],inactive
C=C(C)C(=O)[O][Sn]([CH2]CCC)([CH2]CCC)[CH2]CCC,AC50,CYP2C8 (gene 1558),2.38 µM (active)
same,outcome,CYP2C9 (gene 1559),inactive
same,outcome,CYP2E1 (gene 1571),inactive
same,AC50,CYP4A11 (gene 1579),1.49 µM (active)
same,AC50,[1],2.52 µM (active)
same,AC50,[2],92.4 µM (active)
same,outcome,[4],inactive
same,AC50,[5],93.5 µM (active)
same,AC50,[6],2.71 µM (active)
O=C(Nc1ccc2[nH]ccc2c1)c1cc2cc(F)ccc2n1Cc1cccc(F)c1,AC50,CYP2C8 (gene 1558),27 µM (active)
same,AC50,CYP2C9 (gene 1559),35.7 µM (active)
same,AC50,CYP2E1 (gene 1571),21.9 µM (active)
same,AC50,CYP4A11 (gene 1579),16.6 µM (active)
same,AC50,[1],83.5 µM (active)
same,AC50,[2],18 µM (active)
same,outcome,[3],inactive
same,outcome,[4],inactive
same,AC50,[5],9.92 µM (active)
same,AC50,[6],75.6 µM (active)
CCC(C)(C)c1ccc(O)c(C(C)(C)CC)c1,outcome,CYP2C8 (gene 1558),inactive
same,outcome,CYP2C9 (gene 1559),inactive
same,outcome,CYP2E1 (gene 1571),inactive
same,outcome,CYP4A11 (gene 1579),inactive
same,outcome,[1],inactive
same,outcome,[2],inactive
same,outcome,[3],inactive
same,outcome,[4],inactive
same,outcome,[5],inactive
same,outcome,[6],inactive
O=c1[nH]c(=O)[nH]c(=O)[nH]1,outcome,CYP2C8 (gene 1558),inactive
same,outcome,CYP2C9 (gene 1559),inactive
same,outcome,CYP2E1 (gene 1571),inactive
same,outcome,CYP4A11 (gene 1579),inactive
same,outcome,[1],inactive
same,outcome,[2],inactive
same,outcome,[3],inactive
same,outcome,[4],inactive
same,outcome,[5],inactive
same,outcome,[6],inactive
O=C(O)C(Cl)(Cl)Cl,outcome,CYP2C8 (gene 1558),inactive
same,outcome,CYP2C9 (gene 1559),inactive
same,outcome,CYP2E1 (gene 1571),inactive
same,outcome,CYP4A11 (gene 1579),inactive
same,outcome,[1],inactive
same,outcome,[2],inactive
same,outcome,[3],inactive
same,outcome,[4],inactive
same,outcome,[5],inactive
same,outcome,[6],inactive
